Inconclusive results are not listed. Calls of active or inactive are those of the source. Unless noted, calls follow the shape of the dose curve; as a rule, active = well fitted curve in the direction sought with a large enough effect in the repeat runs; inconclusive = weak or mixed curves; inactive = no such curve, though single readings can be large; an effect the other way counts as inactive or inconclusive.
Columns and labels:
[1] = qHTS assay to identify small molecule agonists of the sonic hedgehog signaling (Shh) pathway (AID 1259368; calls by dose curve;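 also: NIH/3T3-derived 3T3Gli1-Luc cells carrying a stable Gli1-driven firefly luciferase reporter; series mostly up to about 92 µM; nearly all actives have a fitted effect of over 15% in size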)
Summary of the method: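 Steps: seed 3T3 Gli1-Luc cells, incubate 4 hr at 37 C, pin-transfer compounds in DMSO alongside a positive control, incubate 24 hr, add luciferase detection reagent, wait 30 min at room temperature, read luminescence.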

[2] = qHTS assay to identify small molecule antagonists of the sonic hedgehog signaling (Shh) pathway (AID 1259369; calls by dose curve; also: nearly all actives have a fitted effect of over 45% in size)
Summary of the method: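 Inhibition of Shh signalling is measured as reduced Gli1-response-element firefly luciferase output in an NIH/3T3-derived stable reporter clone stimulated with conditioned medium for 24hr.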

[3] = molecular target: Estrogen receptor beta (Homo sapiens) (UniProt Q92731); assay: qHTS assay to identify small molecule agonists of the estrogen receptor beta (ER-beta) signaling pathway (AID 1259377; active = well fitted activation curve with a large enough effect in the signal ratio in the repeat runs, not every such curve was filed as active; the % refers to the signal ratio)
Chain of Estrogen receptor beta (Homo sapiens) (Q92731 whole entry, looked up): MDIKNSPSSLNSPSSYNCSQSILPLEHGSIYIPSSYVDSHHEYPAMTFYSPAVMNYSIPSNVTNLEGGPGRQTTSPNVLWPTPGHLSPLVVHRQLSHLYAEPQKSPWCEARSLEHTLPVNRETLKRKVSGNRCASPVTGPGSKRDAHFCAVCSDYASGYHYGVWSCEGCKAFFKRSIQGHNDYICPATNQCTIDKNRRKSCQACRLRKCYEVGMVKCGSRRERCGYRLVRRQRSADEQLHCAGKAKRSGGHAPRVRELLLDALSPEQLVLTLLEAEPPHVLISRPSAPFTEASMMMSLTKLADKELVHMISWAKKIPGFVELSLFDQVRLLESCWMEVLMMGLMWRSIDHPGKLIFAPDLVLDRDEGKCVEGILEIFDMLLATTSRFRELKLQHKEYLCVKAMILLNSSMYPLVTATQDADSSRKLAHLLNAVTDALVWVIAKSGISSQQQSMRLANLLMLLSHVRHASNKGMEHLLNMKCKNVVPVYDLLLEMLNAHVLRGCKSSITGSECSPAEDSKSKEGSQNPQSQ
Summary of the method: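 ER-beta-UAS-bla HEK293T cells in medium with 2% charcoal-stripped FBS were exposed to compounds for 16 h at 37C. Beta-lactamase reporter activity was read as fluorescence after 2 h with LiveBLAzer B/G FRET substrate at room temperature.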

[4] = molecular target: Estrogen receptor beta (Homo sapiens) (UniProt Q92731); assay: qHTS assay to identify small molecule antagonists of the estrogen receptor beta (ER-beta) signaling pathway (AID 1259378; active = well fitted inhibition curve with a large enough effect in the signal ratio in the repeat runs, not every such curve was filed as active; the % refers to the signal ratio)
Summary of the method: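 ER-beta-UAS-bla HEK293T cells in 2% charcoal-stripped FBS medium treated with compound plus 1nM final 17-beta-estradiol for 16 hr at 37C. Beta-lactamase reporter read by FRET substrate fluorescence after 2 hours at room temperature.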

[5] = qHTS assay to identify small molecule agonists of the androgen receptor (AR) signaling pathway in the presence of an antagonist - cell viability counter screen (AID 1259379);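 also: MDA-kb2 human breast cancer cells carrying an MMTV luciferase reporter; series mostly up to about 92 µM; nearly all actives have a fitted effect of over 25% in size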
Summary of the method: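 Fluorescence from CellTiter-Fluor, added after 15 hr and read 1 hr later, gave cell viability. Cells were MDA-kb2 exposed to compounds (15 concentrations) in the presence of 3.0uM nilutamide at 37C, 0% CO2.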

[6] = qHTS assay to identify small molecule agonists of the estrogen receptor beta (ER-beta) signaling pathway - cell viability counter screen (AID 1259380); also: nearly all actives have a fitted effect of over 30% in size
Summary of the method: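 Same-well viability counter screen. Cells: ER-beta-UAS-bla HEK293T, plated 6 hr before compound, in 2% charcoal-stripped FBS. Compound exposure 16 hr, 37C; viability by CellTiter-Glo luminescence after 30 min at room temperature.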

[7] = molecular target: Estrogen receptor (Homo sapiens) (UniProt P03372); assay: qHTS assay to identify small molecule agonists of the estrogen receptor alpha (ER-alpha) signaling pathway in the presence of an antagonist (AID 1259383; calls by dose curve; also: top concentration of the series differs between compounds; nearly all actives have a fitted effect of over 15% in size)
Chain of Estrogen receptor (Homo sapiens) (P03372 whole entry, looked up): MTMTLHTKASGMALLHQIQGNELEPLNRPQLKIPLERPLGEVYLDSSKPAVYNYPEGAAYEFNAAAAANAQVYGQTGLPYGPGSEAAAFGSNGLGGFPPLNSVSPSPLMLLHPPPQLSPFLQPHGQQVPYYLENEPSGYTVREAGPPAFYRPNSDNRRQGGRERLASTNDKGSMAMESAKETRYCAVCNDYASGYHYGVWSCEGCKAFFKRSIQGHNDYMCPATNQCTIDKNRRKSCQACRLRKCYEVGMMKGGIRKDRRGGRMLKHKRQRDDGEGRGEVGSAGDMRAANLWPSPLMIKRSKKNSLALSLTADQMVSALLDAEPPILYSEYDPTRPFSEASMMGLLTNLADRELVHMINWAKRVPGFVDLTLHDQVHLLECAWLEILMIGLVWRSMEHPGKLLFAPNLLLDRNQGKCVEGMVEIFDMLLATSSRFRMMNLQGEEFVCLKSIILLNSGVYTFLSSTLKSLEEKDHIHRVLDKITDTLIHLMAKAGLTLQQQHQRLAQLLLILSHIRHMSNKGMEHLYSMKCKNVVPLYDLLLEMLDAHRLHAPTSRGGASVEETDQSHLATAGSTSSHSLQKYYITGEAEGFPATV
Summary of the method: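 Cells are hormone-deprived for 5 days (charcoal-stripped FBS, no phenol red), plated for 24hr, spiked with 10.0nM ICI-182,780, then dosed at 15 concentrations. After 22hr at 37C, ONE-Glo luminescence reports ERE-luciferase activity.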

[8] = qHTS assay to identify small molecule agonists of the estrogen receptor alpha (ER-alpha) signaling pathway in the presence of an antagonist - cell viability counter screen (AID 1259386);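 also: series mostly up to about 92 µM; cells exposed to compounds for 22 h at 37 °C before the viability read; nearly all actives have a fitted effect of over 30% in size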
Summary of the method: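 Cells are starved of estrogens for 5 days in charcoal-stripped serum, seeded for 24hr and co-treated with ICI-182,780 (10.0nM final) and test compounds. After 22hr at 37C, viability is read as CellTiter-Fluor fluorescence.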

[9] = molecular target: Progesterone receptor (Homo sapiens) (UniProt P06401); assay: qHTS assay to identify small molecule antagonists of the progesterone receptor (PR) signaling pathway (AID 1346795; active = well fitted inhibition curve with a large enough effect in the signal ratio in the repeat runs, not every such curve was filed as active; the % refers to the signal ratio)
Chain of Progesterone receptor (Homo sapiens) (P06401 whole entry, looked up): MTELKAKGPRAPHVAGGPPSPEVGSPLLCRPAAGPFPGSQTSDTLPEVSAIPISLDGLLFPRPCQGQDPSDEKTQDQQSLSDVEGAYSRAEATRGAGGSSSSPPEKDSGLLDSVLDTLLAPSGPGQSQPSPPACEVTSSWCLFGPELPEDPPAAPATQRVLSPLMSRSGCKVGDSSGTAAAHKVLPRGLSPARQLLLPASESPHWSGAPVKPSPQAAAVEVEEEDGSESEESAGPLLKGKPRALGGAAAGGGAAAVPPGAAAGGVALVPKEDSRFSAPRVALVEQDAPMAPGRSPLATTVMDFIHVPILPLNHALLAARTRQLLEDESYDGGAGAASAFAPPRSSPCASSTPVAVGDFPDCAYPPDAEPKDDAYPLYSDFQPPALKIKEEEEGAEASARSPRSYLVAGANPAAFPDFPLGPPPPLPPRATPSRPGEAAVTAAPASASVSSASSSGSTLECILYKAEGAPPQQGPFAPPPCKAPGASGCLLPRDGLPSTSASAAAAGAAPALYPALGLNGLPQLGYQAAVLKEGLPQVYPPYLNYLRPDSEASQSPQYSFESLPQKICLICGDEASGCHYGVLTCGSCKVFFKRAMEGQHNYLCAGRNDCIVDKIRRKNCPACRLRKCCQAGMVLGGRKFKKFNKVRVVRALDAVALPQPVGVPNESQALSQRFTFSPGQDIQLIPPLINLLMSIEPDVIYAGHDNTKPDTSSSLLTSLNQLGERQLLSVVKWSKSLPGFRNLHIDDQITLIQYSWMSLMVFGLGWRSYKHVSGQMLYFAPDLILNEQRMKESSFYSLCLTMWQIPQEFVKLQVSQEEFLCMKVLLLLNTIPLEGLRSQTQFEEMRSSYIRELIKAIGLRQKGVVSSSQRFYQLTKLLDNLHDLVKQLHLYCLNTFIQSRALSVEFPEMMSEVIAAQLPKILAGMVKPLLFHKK
Summary of the method: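 PR-UAS-bla HEK293T cells with beta-lactamase reporter under UAS control, in 2% charcoal-stripped FBS, treated with compounds plus 1 nM promegestone (R5020, final) for 16 hr at 37C. Read-out: FRET beta-lactamase substrate fluorescence after 2 hr at room temperature.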

[10] = qHTS assay to identify small molecule antagonists of the progesterone receptor (PR) signaling pathway - cell viability counter screen (AID 1346798); also: series mostly up to about 92 µM; nearly all actives have a fitted effect of over 50% in size
Summary of the method: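 PR-UAS-bla HEK293T cells, 3,000/well in 2% charcoal-stripped FBS medium, dosed with compounds plus R5020 agonist and incubated 16 h at 37C. Viability then measured in the same wells by CellTiter-Glo luminescence after 30 min at RT.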

[11] = qHTS assay to identify small molecule antagonists of the TGF-beta/Smad signaling pathway - cell viability counter screen (AID 1346824); also: nearly all actives have a fitted effect of over 50% in size
Summary of the method: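 SBE-bla HEK 293T cells, incubated overnight, then compound plus 0.25 ng/mL TGF-beta1 (stock added) for 5 hr at 37 C. Viability was read in the same wells by CellTiter-Glo luminescence after 30 min at room temperature.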

[12] = qHTS assay to identify small molecule agonists of the TGF-beta/Smad signaling pathway - cell viability counter screen (AID 1346829); also: top concentration of the series differs between compounds; nearly all actives have a fitted effect of over 45% in size
Summary of the method: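 HEK 293T SBE-bla line, 5 hr compound exposure at 37 C, multiplexed CellTiter-Glo viability read by luminescence.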

[13] = qHTS assay to identify small molecule agonists of the TGF-beta/Smad signaling pathway (AID 1346859; active = well fitted activation curve with a large enough effect in the signal ratio in the repeat runs, not every such curve was filed as active; the % refers to the signal ratio; also: series mostly up to about 77 µM)
Summary of the method: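 SBE-bla HEK293T cells plated overnight, then compound exposure for 5 h at 37 C. Beta-lactamase reporter read with LiveBLAzer B/G FRET substrate after 2 h at room temperature, fluorescence at 405 nm excitation, 460/530 nm emission.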

[14] = molecular target: Thyrotropin-releasing hormone receptor (Homo sapiens) (UniProt P34981); assay: qHTS assay to identify small molecule antagonists of the thyrotropin-releasing hormone receptor (TRHR) signaling pathway (AID 1346877; active = well fitted inhibition curve with a large enough effect in the repeat runs, not every such curve was filed as active; also: series mostly up to about 51 µM)
Chain of Thyrotropin-releasing hormone receptor (Homo sapiens) (P34981 whole entry, looked up): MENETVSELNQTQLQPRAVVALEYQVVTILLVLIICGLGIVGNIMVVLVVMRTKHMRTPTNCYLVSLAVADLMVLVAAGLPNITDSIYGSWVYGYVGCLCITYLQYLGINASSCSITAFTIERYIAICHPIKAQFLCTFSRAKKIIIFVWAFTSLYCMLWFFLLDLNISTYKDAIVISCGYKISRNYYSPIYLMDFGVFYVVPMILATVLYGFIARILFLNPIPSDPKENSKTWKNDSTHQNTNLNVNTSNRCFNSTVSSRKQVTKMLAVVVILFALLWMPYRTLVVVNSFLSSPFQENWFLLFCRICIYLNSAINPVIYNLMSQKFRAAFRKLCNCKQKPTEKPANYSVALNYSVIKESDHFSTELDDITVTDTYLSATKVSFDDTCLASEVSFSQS
Summary of the method: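 Cells (TRHR-HEK293) are plated and kept 18 h at 37 °C/5% CO2. A calcium-sensitive dye is added for 2 h, compound follows for 5 min at room temperature, and TRH is then given at 1 nM final.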

[15] = qHTS assay to identify small molecule antagonists of the estrogen receptor beta (ER-beta) signaling pathway - cell viability counter screen (AID 1259382); also: series mostly up to about 92 µM; nearly all actives have a fitted effect of over 55% in size
Summary of the method: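 Following a 6 hr plating period, HEK293T cells carrying a UAS-driven beta-lactamase reporter under ER-beta control received compounds and 1nM E2 (final). After 16 hr at 37C and 2 hr substrate loading, CellTiter-Glo luminescence indicated viability.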

[16] = molecular target: Progesterone receptor (Homo sapiens) (UniProt P06401); assay: qHTS assay to identify small molecule agonists of the progesterone receptor (PR) signaling pathway (AID 1346784; calls by dose curve; also: nearly all actives have a fitted effect of over 30% in size)
Summary of the method: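 PR-UAS-bla HEK 293T cells (beta-lactamase reporter under UAS) in 2% charcoal-stripped FBS, dosed with 23 nL compound after 6 hr, incubated 16hr at 37C. LiveBLAzer B/G FRET substrate added, fluorescence read after 2 hours.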

[17] = qHTS assay to identify small molecule agonists of the progesterone receptor (PR) signaling pathway - cell viability counter screen (AID 1346799; calls by dose curve; also: nearly all actives have a fitted effect of over 45% in size)
Summary of the method: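 Counter screen in the PR-UAS-bla HEK293T wells (2% charcoal-stripped FBS, 16 h compound exposure at 37 C) after the bla read. CellTiter-Glo added, 30 min at room temperature, luminescence read as cell viability.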

[18] = qHTS assay to identify small molecule agonists or antagonists of the thyroid stimulating hormone receptor (TSHR) signaling pathway - wild type cell line counter screen (AID 1259384; calls by dose curve)
Summary of the method: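 Wild-type Hek293 cells, 800/well, 18 h at 37C, then compound with Ro20-1724 for 30 min RT. cAMP by HTRF (cAMP-d2/anti-cAMP cryptate), 1 h RT, fluorescence read. 15 concentrations, triplicates.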

[19] = molecular target: Thyrotropin receptor (Homo sapiens) (UniProt P16473); assay: qHTS assay to identify small molecule antagonists of the thyroid stimulating hormone receptor (TSHR) signaling pathway (AID 1259385; calls by dose curve; also: nearly all actives have a fitted effect of over 20% in size)
Chain of Thyrotropin receptor (Homo sapiens) (P16473 whole entry, looked up): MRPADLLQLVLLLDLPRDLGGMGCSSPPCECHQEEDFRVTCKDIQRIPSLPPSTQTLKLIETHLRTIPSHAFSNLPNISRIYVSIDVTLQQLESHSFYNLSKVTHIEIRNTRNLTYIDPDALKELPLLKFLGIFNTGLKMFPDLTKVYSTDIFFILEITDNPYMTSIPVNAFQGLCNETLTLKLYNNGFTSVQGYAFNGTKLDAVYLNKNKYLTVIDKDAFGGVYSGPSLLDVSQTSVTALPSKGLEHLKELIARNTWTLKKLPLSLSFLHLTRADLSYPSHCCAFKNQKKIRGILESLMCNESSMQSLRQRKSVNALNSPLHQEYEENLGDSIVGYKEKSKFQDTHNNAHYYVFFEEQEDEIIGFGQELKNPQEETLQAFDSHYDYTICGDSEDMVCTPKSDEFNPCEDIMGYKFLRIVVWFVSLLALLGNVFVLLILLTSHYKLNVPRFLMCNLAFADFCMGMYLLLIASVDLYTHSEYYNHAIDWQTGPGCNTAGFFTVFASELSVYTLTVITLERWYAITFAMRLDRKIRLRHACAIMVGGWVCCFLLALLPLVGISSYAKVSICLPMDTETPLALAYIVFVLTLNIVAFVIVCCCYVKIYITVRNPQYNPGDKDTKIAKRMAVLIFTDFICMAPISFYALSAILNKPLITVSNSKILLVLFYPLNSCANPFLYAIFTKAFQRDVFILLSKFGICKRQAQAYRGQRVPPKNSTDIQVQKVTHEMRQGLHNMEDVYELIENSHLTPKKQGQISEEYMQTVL
Summary of the method: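 TSHR-HEK293 cells (800/well) plated 18 h, then compounds with Ro20-1724 and TSH at 1.5 ng/mL final, 30 min at room temperature. cAMP quantified by HTRF (cAMP-d2/anti-cAMP-cryptate, 1 h); 15 concentrations in triplicate.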

Measured: Potency

CCCCN(CCO)CCO
inactive: [1] | [2] | [3] | [4] | [5] | [6] | [7] | [8] | [9] | [10] | [11] | [12] | [13] | [14]

NC(=O)Nc1nc2ccccc2[nH]1
inactive: [1] | [2] | [3] | [4] | [5] | [6] | [15] | [7] | [8] | [16] | [9] | [10] | [17] | [11] | [12] | [13]

O=C(O)/C=C/c1ccc(/C=C/C(=O)O)cc1
inactive: [1] | [2] | [3] | [4] | [5] | [6] | [15] | [16] | [9] | [10] | [11] | [13] | [14]

Cn1cnc2c(=O)[nH]c(N)nc21
inactive: [1] | [2] | [3] | [4] | [5] | [6] | [15] | [18] | [19] | [8] | [16] | [9] | [17] | [11] | [13]

COc1cc(C)cc(O)c1
inactive: [1] | [2] | [3] | [4] | [5] | [6] | [15] | [8] | [16] | [9] | [10] | [17] | [11] | [13]

CCCCCOC(=O)Nc1nc(=O)n([C@@H]2O[C@H](C)[C@@H](O)[C@H]2O)cc1F
inactive: [1] | [2] | [3] | [4] | [5] | [6] | [15] | [7] | [18] | [19] | [16] | [9] | [10] | [17] | [12] | [13]

CC(C)(C)CC(C)(C)N
inactive: [1] | [2] | [3] | [4] | [5] | [6] | [15] | [7] | [18] | [19] | [8] | [10] | [17] | [11] | [12] | [13]

C=C[Si](OC)(OC)OC
inactive: [1] | [2] | [3] | [4] | [5] | [6] | [15] | [7] | [8] | [9] | [10] | [17] | [11] | [12] | [13] | [14]
